Assay [1] can be described thus: BSK_hDFCGF_SRB: Viability Assessment in the BioMAP Diversity Plus: hDFCGF Assay (AID 2283061).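 Note: cells exposed to compound for 24 h before the read.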 Conditions: primary human foreskin fibroblasts. Summed up: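 Readout is SRB absorbance at 560 nm, reflecting total protein in parallel cultures of human foreskin fibroblasts harvested 24 h after chemical dosing. Activity was fitted bidirectionally relative to DMSO.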
Read-out in assay [2]: TIMP metallopeptidase inhibitor 1 (TIMP1), TIMP1 (gene 7076)
Description: BSK_hDFCGF_TIMP1: BioMAP Diversity Plus: hDFCGF Assay for TIMP metallopeptidase inhibitor 1 (TIMP1) Biomarker Activity (AID 2283062). Conditions: primary human foreskin fibroblasts; actives raise or lower the signal. Summed up: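 Human skin fibroblasts (primary), hDFCGF system; compound exposure 24 h; TIMP-1 by ELISA; bidirectional fit vs DMSO negative control; overt cytotoxicity by SRB in parallel wells.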

Read-out in assay [3]: Monokine induced gamma interferon (MIG), CXCL9 (gene 4283)
Description: BSK_hDFCGF_MIG: BioMAP Diversity Plus: hDFCGF Assay for Monokine induced gamma interferon (MIG) Biomarker Activity (AID 2283063). To be noted: primary human foreskin fibroblasts; actives raise or lower the signal. In a few lines:
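Chemicals were added to primary human foreskin fibroblast cultures, which were sampled 24 h later. MIG levels were then quantified by ELISA and responses fitted in both directions relative to DMSO.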

Read-out in assay [4]: Matrix Metallopeptidase 1 (MMP1), MMP1 (gene 4312)
The assay is described as follows: BSK_hDFCGF_MMP1: BioMAP Diversity Plus: hDFCGF Assay for Matrix Metallopeptidase 1 (MMP1) Biomarker Activity (AID 2283064). To be noted: primary human foreskin fibroblasts; actives raise or lower the signal. Summed up:
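hDFCGF primary fibroblasts (human foreskin); chemical added; 24 h; MMP1 by ELISA; bidirectional fit vs DMSO.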

Read-out in assay [5]: Plasminogen activator inhibitor-1 (PAI1), SERPINE1 (gene 5054)
Description: BSK_hDFCGF_PAI1: BioMAP Diversity Plus: hDFCGF Assay for Plasminogen activator inhibitor-1 (PAI1) Biomarker Activity (AID 2283066). Conditions: primary human foreskin fibroblasts; actives raise or lower the signal. Summed up: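 Human foreskin fibroblasts in the hDFCGF system were dosed with compound for 24 h; PAI-1 was quantified by ELISA. Bidirectional curve fitting used DMSO as negative control and baseline.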

Read-out in assay [6]: Intercellular Adhesion Molecule 1 (ICAM1), ICAM1 (gene 3383)
Description: BSK_KF3CT_ICAM1: BioMAP Diversity Plus: KF3CT Assay for Intercellular Adhesion Molecule 1 (ICAM1) Biomarker Activity (AID 2283067). Conditions: primary human keratinocytes with fibroblasts; actives raise or lower the signal. In a few lines:
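ICAM-1 levels are measured by ELISA 24 h after dosing a primary human co-culture of keratinocytes and foreskin fibroblasts. Activity in either direction is fitted relative to DMSO vehicle.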

Read-out in assay [7]: Interferon-gamma inducible Protein 10 (IP10), CXCL10 (gene 3627)
Description: BSK_KF3CT_IP10: BioMAP Diversity Plus: KF3CT Assay for Interferon-gamma inducible Protein 10 (IP10) Biomarker Activity (AID 2283068). Conditions: primary human keratinocytes with fibroblasts; actives raise or lower the signal. In a few lines:
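In a primary skin co-culture of keratinocytes and fibroblasts, IP-10 is quantified by ELISA at 24 h after dosing. SRB staining of parallel wells monitors overt toxicity. Curves are fitted both directions against DMSO.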

Assay [8] is described as follows: BSK_KF3CT_SRB: Viability Assessment in the BioMAP Diversity Plus: KF3CT Assay (AID 2283069).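 Note: total protein by sulforhodamine B staining as a cytotoxicity measure; read 24 h after compound addition; fitted for both signal gain and loss against DMSO baseline.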 To be noted: primary human keratinocytes with fibroblasts. Summed up:
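Keratinocytes co-cultured with foreskin fibroblasts (human primary); chemical added, 24 h; fix 10% TCA, stain 0.1% SRB, A560. Bidirectional fit vs DMSO.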

Read-out in assay [9]: Interleukin-1 alpha (IL1a), IL1A (gene 3552)
The assay is described as follows: BSK_KF3CT_IL1a: BioMAP Diversity Plus: KF3CT Assay for Interleukin-1 alpha (IL1a) Biomarker Activity (AID 2283070). To be noted: primary human keratinocytes with fibroblasts; actives raise or lower the signal. Summed up: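 Chemicals were dosed onto co-cultured human keratinocytes and foreskin fibroblasts, IL-1a was quantified by ELISA at 24 h, and activity was fitted in both directions relative to DMSO controls.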

Read-out in assay [10]: TIMP metallopeptidase inhibitor 2 (TIMP2), TIMP2 (gene 7077)
Description: BSK_KF3CT_TIMP2: BioMAP Diversity Plus: KF3CT Assay for TIMP metallopeptidase inhibitor 2 (TIMP2) Biomarker Activity (AID 2283071). To be noted: primary human keratinocytes with fibroblasts; actives raise or lower the signal. Summed up: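 Human primary keratinocyte/foreskin fibroblast co-culture dosed with chemical and sampled at 24 h. TIMP-2 levels quantified by ELISA; bidirectional fitting against DMSO negative control as baseline.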

Read-out in assay [11]: Transforming growth factor beta 1 (TGFb1), TGFB1 (gene 7040)
Description: BSK_KF3CT_TGFb1: BioMAP Diversity Plus: KF3CT Assay for Transforming growth factor beta 1 (TGFb1) Biomarker Activity (AID 2283072). To be noted: primary human keratinocytes with fibroblasts; actives raise or lower the signal. Summed up: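 Human keratinocyte plus foreskin fibroblast primary co-culture, dosed with chemical for 24 h. TGF-b1 quantified by ELISA. Activity fitted bidirectionally against DMSO negative control as baseline.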

Read-out in assay [12]: Matrix Metallopeptidase 9 (MMP9), MMP9 (gene 4318)
Description: BSK_KF3CT_MMP9: BioMAP Diversity Plus: KF3CT Assay for Matrix Metallopeptidase 9 (MMP9) Biomarker Activity (AID 2283074). Conditions: primary human keratinocytes with fibroblasts; actives raise or lower the signal. In a few lines:
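Human keratinocyte/foreskin fibroblast co-culture; compound added; 24 h; MMP-9 by ELISA; bidirectional fit vs DMSO baseline.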

Read-out in assay [13]: urokinase plasminogen activator (uPA), PLAU (gene 5328)
Description: BSK_KF3CT_uPA: BioMAP Diversity Plus: KF3CT Assay for urokinase plasminogen activator (uPA) Biomarker Activity (AID 2283075). Conditions: primary human keratinocytes with fibroblasts; actives raise or lower the signal. In a few lines:
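ELISA readout of uPA, analyzed for signal gain or loss relative to DMSO, from a human primary keratinocyte–foreskin fibroblast co-culture measured 24 h after chemical treatment.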

Read-out in a further assay: CD40, CD40 (gene 958)
Description: BSK_LPS_CD40: BioMAP Diversity Plus: LPS Assay for CD40 Biomarker Activity (AID 2283076). Conditions: primary human HUVEC with PBMC; actives raise or lower the signal. Summed up:
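Cells were dosed, incubated 24 h, then assayed for CD40 by ELISA. Gain or loss of signal was analysed relative to DMSO controls. The culture paired human umbilical vein endothelium with peripheral blood mononuclear cells.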

Read-out in assay [14]: E-selectin (Homo sapiens) (UniProt P16581)
Description: BSK_LPS_Eselectin: BioMAP Diversity Plus: LPS Assay for Eselectin Biomarker Activity (AID 2283077). Conditions: primary human HUVEC with PBMC; actives raise or lower the signal. In a few lines:
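Primary human vascular co-culture (endothelium plus PBMC) was dosed with chemical, then E-selectin quantified by ELISA at 24 h. Endpoint values derive from bidirectional curve fitting relative to DMSO.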

Read-out in assay [15]: Interleukin-8 (IL8), CXCL8 (gene 3576)
The assay is described as follows: BSK_LPS_IL8: BioMAP Diversity Plus: LPS Assay for Interleukin-8 (IL8) Biomarker Activity (AID 2283078). Conditions: primary human HUVEC with PBMC; actives raise or lower the signal. In a few lines:
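Readout is IL-8 by ELISA, taken 24 h after compounds were added to LPS-stimulated endothelial/PBMC co-cultures. Both increases and decreases relative to DMSO control were scored through bidirectional fitting.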

A short description of assay [16]: BSK_LPS_SRB: Viability Assessment in the BioMAP Diversity Plus: LPS Assay (AID 2283079).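 Note: total protein by sulforhodamine B absorbance as a cytotoxicity measure; measured one day after compound addition; fitted in both directions against DMSO so loss or gain of signal counts.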 To be noted: primary human HUVEC with PBMC. In a few lines: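 Readout is SRB absorbance at 560 nm (0.1% stain, TCA-fixed parallel cultures) as a total-protein cytotoxicity measure. Cells: primary human umbilical vein endothelium plus peripheral blood mononuclear cells, 24 h after chemical exposure; DMSO served as baseline.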

Read-out in assay [17]: Interleukin-1 alpha (IL1a), IL1A (gene 3552)
The assay is described as follows: BSK_LPS_IL1a: BioMAP Diversity Plus: LPS Assay for Interleukin-1 alpha (IL1a) Biomarker Activity (AID 2283080). To be noted: primary human HUVEC with PBMC; actives raise or lower the signal. Summed up:
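ELISA read-out of IL-1 alpha from a human primary vascular co-culture (endothelium plus PBMC) under LPS, sampled 24 hours post-dosing. Activity was fitted in both directions relative to DMSO controls.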

Read-out in assay [18]: C-C motif chemokine 2 (Homo sapiens) (UniProt P13500)
The assay is described as follows: BSK_KF3CT_MCP1: BioMAP Diversity Plus: KF3CT Assay for Monocyte Chemoattractant Protein 1 (MCP1/CCL2) Biomarker Activity (AID 2283073). Conditions: primary human keratinocytes with fibroblasts; actives raise or lower the signal. In a few lines: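 ELISA readout of MCP-1 after 24 h chemical dosing of a human skin primary co-culture of keratinocytes and foreskin fibroblasts. Activity was fitted in both directions against DMSO.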

Usually AC50 stands for the concentration giving half of the maximal activity seen.

Active and inactive are the calls of the source. Rule for the calls: active = hit-call score of the fitted dose curve at least 0.9, where 1 is the maximum; inactive = score below 0.9.

Sequence of E-selectin (Homo sapiens) (P16581 whole entry, looked up): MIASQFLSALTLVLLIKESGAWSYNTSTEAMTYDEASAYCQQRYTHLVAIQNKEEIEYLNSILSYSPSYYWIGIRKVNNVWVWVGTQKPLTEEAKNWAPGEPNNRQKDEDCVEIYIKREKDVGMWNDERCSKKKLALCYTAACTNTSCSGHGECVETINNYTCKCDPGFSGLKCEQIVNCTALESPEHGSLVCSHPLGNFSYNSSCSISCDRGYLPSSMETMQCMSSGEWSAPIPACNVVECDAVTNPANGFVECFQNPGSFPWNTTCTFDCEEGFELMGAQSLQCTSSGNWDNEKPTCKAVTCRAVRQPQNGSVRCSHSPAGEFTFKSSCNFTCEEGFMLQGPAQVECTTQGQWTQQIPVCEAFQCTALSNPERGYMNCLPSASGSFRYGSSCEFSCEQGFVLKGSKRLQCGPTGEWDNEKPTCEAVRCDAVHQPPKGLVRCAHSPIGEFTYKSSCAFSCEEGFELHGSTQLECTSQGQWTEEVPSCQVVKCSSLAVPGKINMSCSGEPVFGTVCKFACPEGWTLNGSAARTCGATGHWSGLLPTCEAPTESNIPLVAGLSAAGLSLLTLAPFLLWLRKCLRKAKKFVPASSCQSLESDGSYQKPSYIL

Take `O=C(NC(=O)c1cc(F)c(F)cc1Cl)Nc1cc(F)ccc1N1CCC(C(=O)O)CC1`: the result in assay [1], in assay [2], in assay [3], in assay [4], in assay [5] and in [6] was inactive. The outcome in assay [7], in [8], in [9], in [10], in [11] and in assay [12] was inactive. For the same compound, the outcome in [13] was “inactive”; with CD40, CD40 (gene 958), “inactive”; in [14] it was “inactive”; in [15], “inactive”; in assay [16] it was “inactive”; in [17] it was “inactive”.

For `O=S(=O)(O)C(F)(F)C(F)(F)C(F)(F)C(F)(F)F`, the outcome in assay [1], in assay [2], in assay [3], in assay [4], in assay [5] and in assay [6] was inactive. The result in assay [7], in assay [8], in assay [9], in assay [10], in assay [11] and in assay [12] was inactive. Besides, the outcome is “inactive” in [13]; “inactive” with CD40, CD40 (gene 958); “inactive” in assay [14]; “inactive” in assay [15]; “inactive” in assay [16]; “inactive” in [17].

As to `Oc1ccc(Cl)cc1Cl`, the result in assay [1], in assay [2], in assay [3], in [4], in assay [5] and in assay [6] was inactive. Further, the result in assay [7], in assay [8], in [9], in assay [10], in assay [11] and in assay [12] was inactive. Besides, the outcome in [13] was “inactive”; with CD40, CD40 (gene 958), “inactive”; in [14], “inactive”; in [15], “inactive”; in [16] it was “inactive”; in assay [17], “inactive”.

With `CN(C)c1nc(=O)n(C2CCCCC2)c(=O)n1C`, the outcome in [1], in assay [2], in assay [3], in assay [4], in assay [5] and in assay [6] was inactive. For the same compound, the outcome in assay [7], in assay [8], in [9], in assay [10], in assay [11] and in [12] was inactive. The outcome in [13] is “inactive”; with CD40, CD40 (gene 958) it was “inactive”; in assay [14], “inactive”; in assay [15], “inactive”; in [16] it was “inactive”; in [17] it was “inactive”.

Turning to `CCOP(=S)(OCC)SCSC(C)(C)C`, the outcome in assay [1], in assay [2], in assay [3], in assay [4], in assay [5] and in assay [6] was inactive. Also, the result in [7], in [8], in assay [9], in [10], in assay [11] and in assay [18] was inactive. Moreover, the result in assay [12], in [13], in assay [14], in assay [15], in [16] and in assay [17] was inactive. The AC50 in the assay with CD40, CD40 (gene 958) is 36.2 µM (active).

These data come from PubChem BioAssay (EPA / NIEHS).
